Molecules are shown by their SMILES. Inconclusive results are not listed. Calls of active or inactive are those of the source. Unless noted, calls follow the shape of the dose curve; as a rule, active = well fitted curve in the direction sought with a large enough effect in the repeat runs; inconclusive = weak or mixed curves; inactive = no such curve, though single readings can be large; an effect the other way counts as inactive or inconclusive.
% is scaled to controls: 0 for no effect and ±100 for the full control effect.

Tested on in the first experiment: not listed separately
The experiment is described as follows: qHTS assay to identify small molecule antagonists of the estrogen related receptor (ERR) signaling pathway - cell viability counter screen (AID 1224818).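 Also: viability measured after 17.5 h of compound exposure.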 The conditions noted are these: ERR reporter cell line viability counter screen; series mostly up to 46.1 µM; viability change, negative = cytotoxic: at the top concentration. In short, it runs like this:
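Cytotoxicity check run alongside the ERR antagonist screen: cells exposed to test compounds 17.5 h at 37 C, viability taken as CellTiter-Fluor fluorescence intensity.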
A general note: In qHTS, concentration-response curves come from the screen itself.
For `C[C@]12C=CC(=O)C=C1CC[C@H]1[C@@H]3C[C@@H](O)[C@](O)(C(=O)CO)[C@@]3(C)C[C@H](O)[C@@]12F`, the “viability change, negative = cytotoxic” value was 5.34% (inactive).
As to `C[N+](C)(C)CCO`, the “viability change, negative = cytotoxic” value was 2.39% (inactive).
The same measure, in the same setting: the value for `CNC[C@H](O)c1ccc(O)c(O)c1` was 5.3% (inactive); that for `C[C@]12CC[C@@H]3c4ccc(O)cc4CC[C@H]3[C@@H]1CC[C@@H]2O` was -13.4% (inactive); that for `NC[C@H](O)c1ccc(O)c(O)c1` was 12.1% (inactive).
As for `CC(C)[N+](C)(CCOC(=O)C1c2ccccc2Oc2ccccc21)C(C)C`, the “viability change, negative = cytotoxic” value is 10.5% (inactive).

Tested on in another experiment: not listed separately
The experiment is described as follows: qHTS assay to identify small molecule agonists of the estrogen related receptor (ERR) signaling pathway (AID 1224820). The conditions noted are these: ERR reporter cell line, luciferase agonist mode; series mostly up to 46.1 µM; activation: at the top concentration. An outline of the steps: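 An ERR cell line provided by NTP was seeded at 2,000 cells per well and allowed to settle for 6 h before compounds in DMSO were added. After 18 h at 37 C, luciferase activity was measured by One-Glo luminescence.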
For the compound `C[C@]12C=CC(=O)C=C1CC[C@H]1[C@@H]3C[C@@H](O)[C@](O)(C(=O)CO)[C@@]3(C)C[C@H](O)[C@@]12F`, the “activation” value is -18.6% (inactive).
Still for that read-out and setting: under `CNC[C@H](O)c1ccc(O)c(O)c1` stands 13.5% (inactive).
The same measure, in the same setting: under `C[C@]12CC[C@@H]3c4ccc(O)cc4CC[C@H]3[C@@H]1CC[C@@H]2O` stands -50.2% (inactive).

The next experiment deals with estrogen-related receptor alpha (ERRalpha) with PGC-1alpha coactivator, human. The experiment is described as follows: qHTS assay to identify small molecule antagonists of the estrogen related receptor signaling pathway with the pleiotropic PPARgamma coactivator (PGC) (AID 1224821; calls by dose curve;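 also: lower luminescence signal means antagonism of PGC/ERR signalling; nearly all actives have a fitted effect of over 50% in size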). The conditions noted are these: ERR/PGC reporter cell line, luciferase, antagonist mode; series mostly up to 46.1 µM; activity change, negative = inhibition: at the top concentration. In short, it runs like this: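 A PGC/ERR cell line supplied by NTP is seeded, allowed 6 h at 37 C, and treated with test compounds in DMSO for 18 h. Signal is then measured as luciferase luminescence using One-Glo.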
Regarding `C[C@]12C=CC(=O)C=C1CC[C@H]1[C@@H]3C[C@@H](O)[C@](O)(C(=O)CO)[C@@]3(C)C[C@H](O)[C@@]12F`, the “activity change, negative = inhibition” value is 4.96% (inactive).
The same measure, in the same setting: the value for `CNC[C@H](O)c1ccc(O)c(O)c1` was 48.9% (inactive).
The same measure, in the same setting: under `C[C@]12CC[C@@H]3c4ccc(O)cc4CC[C@H]3[C@@H]1CC[C@@H]2O` stands 15.7% (inactive).

Tested on in a further experiment: not listed separately
The experiment is described as follows: qHTS assay to identify small molecule antagonists of the estrogen related receptor signaling pathway with the pleiotropic PPARgamma coactivator (PGC) cell viability counter screen (AID 1224822;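 also: viability read after 17.5 h compound exposure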). The conditions noted are these: ERR/PGC reporter cell line viability counter screen; series mostly up to 46.1 µM; viability change, negative = cytotoxic: at the top concentration. An outline of the steps:
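Viable cell signal (CellTiter-Fluor, 30 min, 37 C/5% CO2) was measured in PGC/ERR cells after a 17.5 h compound incubation.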
For `C[C@]12C=CC(=O)C=C1CC[C@H]1[C@@H]3C[C@@H](O)[C@](O)(C(=O)CO)[C@@]3(C)C[C@H](O)[C@@]12F`, the “viability change, negative = cytotoxic” value was 3.65% (inactive).
Same read-out and setting: the value for `C[N+](C)(C)CCO` was 6.52% (inactive).
On the same count and under the same terms, the value for `CNC[C@H](O)c1ccc(O)c(O)c1` was 5.91% (inactive); that for `C[C@]12CC[C@@H]3c4ccc(O)cc4CC[C@H]3[C@@H]1CC[C@@H]2O` was -21% (inactive); that for `NC[C@H](O)c1ccc(O)c(O)c1` was 3.65% (inactive).
Same read-out and setting: under `CC(C)[N+](C)(CCOC(=O)C1c2ccccc2Oc2ccccc21)C(C)C` stands 8.09% (inactive).

Tested on in a further experiment: not listed separately
The experiment is described as follows: qHTS assay to identify small molecule agonists of the estrogen related receptor signaling pathway with the pleiotropic PPARgamma coactivator (PGC) (AID 1224823). The conditions noted are these: ERR/PGC reporter cell line, luciferase agonist mode; series mostly up to 46.1 µM; activation: at the top concentration. An outline of the steps:
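Compounds dissolved in DMSO are added by pin tool to PGC/ERR cells that have settled for 6 h, and incubation continues 18 h at 37 C. Reporter output is measured as One-Glo luminescence.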
Take `C[C@]12C=CC(=O)C=C1CC[C@H]1[C@@H]3C[C@@H](O)[C@](O)(C(=O)CO)[C@@]3(C)C[C@H](O)[C@@]12F`: the “activation” value is 3.99% (inactive).
The same measure, in the same setting: the value for `CNC[C@H](O)c1ccc(O)c(O)c1` was 17.2% (inactive); that for `C[C@]12CC[C@@H]3c4ccc(O)cc4CC[C@H]3[C@@H]1CC[C@@H]2O` was 6.81% (inactive).

Tested on in another experiment: not listed separately
The experiment is described as follows: qHTS assay to identify small molecule antagonists of the estrogen related receptor (ERR) signaling pathway from Tox21 library - cell viability counter screen (AID 1224834). Also: nearly all actives have a fitted effect of over 30% in size. Also: potency is read from the fitted curve at half-maximal effect. The conditions noted are these: ERR reporter cells viability, CellTiter-Fluor, 17.5 h; series mostly up to 92.4 µM; viability change, negative = cytotoxic: at the top concentration. An outline of the steps:
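In this quantitative HTS format, ERR cells receive compounds in DMSO and are incubated for 17.5 h at 37 C. Live-cell protease activity is then detected with CellTiter-Fluor.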
For the compound `C[N+](C)(C)CCO`, the Potency result was “inactive”.
Same read-out and setting: under `c1ccc2c(c1)ccc1ncccc12` stands “inactive”; under `c1ccc2cc3ccccc3cc2c1`, “inactive”.
As for `CNC[C@H](O)c1ccc(O)c(O)c1`, the viability change, negative = cytotoxic was 2.34% [at 19 µM] (inactive).
Take `CC(=O)O[C@]1(C(C)=O)CC[C@H]2[C@@H]3C=C(Cl)C4=CC(=O)CC[C@]4(C)[C@H]3CC[C@@]21C`: the Potency was 61 µM (active).
On the same count and under the same terms, under `OC[C@@H](O)[C@@H](O[C@@H]1O[C@H](CO)[C@H](O)[C@H](O)[C@H]1O)[C@H](O)[C@@H](O)CO` stands “inactive”.
Take `O=C(O)CCCCCCCCCCCC(=O)O`: the Potency entry was “inactive”.
The same measure, in the same setting: under `[O-]/[N+](=N\O)c1ccccc1` stands “inactive”; under `NC[C@H](O)c1ccc(O)c(O)c1`, “inactive”; under `OC[C@H]1O[C@@H]2O[C@H]3[C@H](O)[C@@H](O)[C@@H](O[C@H]4[C@H](O)[C@@H](O)[C@@H](O[C@H]5[C@H](O)[C@@H](O)[C@@H](O[C@H]6[C@H](O)[C@@H](O)[C@@H](O[C@H]7[C@H](O)[C@@H](O)[C@@H](O[C@H]1[C@H](O)[C@H]2O)O[C@@H]7CO)O[C@@H]6CO)O[C@@H]5CO)O[C@@H]4CO)O[C@@H]3CO`, “inactive”.
Same read-out and setting: under `CC(C)[N+](C)(CCOC(=O)C1c2ccccc2Oc2ccccc21)C(C)C` stands “inactive”.

The record behind these values is PubChem BioAssay (Tox21).
